PubChem BioAssay (EPA / NIEHS)
A structure can be active in one record and inactive in another. Active and inactive are the calls of the source. Rule for the calls: active = hit-call score of the fitted dose curve at least 0.9, where 1 is the maximum; inactive = score below 0.9.

Read-out: Vascular endothelial growth factor receptor 2 (Homo sapiens) (UniProt P35968)
Assay: BSK_4H_VEGFRII: BioMAP Diversity Plus: 4H Assay for Vascular endothelial growth factor receptor 2 (VEGFR2) Biomarker Activity (AID 2283031)
Conditions: primary human endothelial cells (HUVEC); actives raise or lower the signal
Description: BSK_4H is a cell-based, multiplexed-readout assay that uses umbilical vein endothelium, a human vascular primary cell, with measurements taken at 24 hours after chemical dosing in a 96-well plate.BSK_4H_VEGFRII is an assay component measured in the BSK_4H assay. It measures VEGFRII antibody related to regulation of gene expression using ELISA technology.Data from the assay component BSK_4H_VEGFRII was analyzed into 1 assay endpoint. This assay endpoint, BSK_4H_VEGFRII, was analyzed with bidirectional fitting relative to DMSO as the negative control and baseline of activity. Using a type of binding reporter, gain or loss-of-signal activity can be used to understand changes in the signaling as they relate to the gene KDR. Furthermore, this assay endpoint can be referred to as a primary readout, because this assay has produced multiple assay endpoints where this one serves a signaling function. To generalize the intended target to other relatable targets, this assay endpoint is annotated to the kinase intended target family, where the subfamily is receptor tyrosine kinase.
The levels of cell surface (or secreted, indicated by the prefix "s") biomarker endpoints were measured by ELISA. Overt cytotoxicity to cells in confluent adherent cultures (all systems other than the BT system) was assessed by measuring total protein levels using sulforhodamine B (SRB) staining in parallel cultures at the time of biomarker measurements, indicated as SRB endpoints. For proliferation assays for adherent cell types, individual cell types are cultured at sub-confluence and relative cell numbers quantified by SRB staining at time points optimized for each system (48 h: 3C and CASM3C systems; 72 h: BT and HDF3CGF systems; 96 h: SAg system). SRB was performed by staining cells with 0.1% SRB after fixation with 10% TCA and reading wells at 560 nm.Viability and proliferation of PBMC (T cells) was quantified by Alamar Blue reduction for the SAg and BT systems. For PBMC viability (referred to as PBMC Cytotoxicity within the assay endpoint names), cells were plated (75,000/well in a 96-well plate) and then chemical samples added for 1 h before addition of activators, SEB and TSST-1 (20 ng/mL final concentration each). Cells were incubated for 90 h. Then, Alamar Blue (20 uL/well) (Invitrogen, Cat DAL1100) was added for 6 h, and the plates were read with a fluorescence microplate reader at 546/580 nm (excitation/emission). For PBMC proliferation, cells were plated and activated as above but incubated for only 16 h prior to addition of Alamar Blue. Plates were read after 6 h.

Row | SMILES | outcome | AC50
1 | OCC(O)CC(F)(F)C(F)(F)C(F)(F)C(F)(F)F (stereo not given) | inactive | –
2 | NC(=O)C(F)(F)C(F)(F)C(F)(F)C(F)(F)C(F)(F)C(F)(F)C(F)(F)F | inactive | –
3 | C=CC(=O)OCC(F)(F)C(F)(F)C(F)(F)COC(=O)C=C | inactive | 53.8 µM (active)
4 | NS(=O)(=O)C(F)(F)C(F)(F)C(F)(F)C(F)(F)C(F)(F)C(F)(F)F | inactive | –
5 | FC(F)(F)C(F)(F)C(F)(F)C(F)(F)C(F)(F)C(F)(F)CC[Si](Cl)(Cl)Cl | inactive | –
6 | C=CC(=O)OCCC(F)(F)C(F)(F)C(F)(F)C(F)(F)F | inactive | –
7 | O=C1C=CC(=O)N1c1ccc(Cc2ccc(N3C(=O)C=CC3=O)cc2)cc1 | – | 10.6 µM (active)
8 | CCN(CC)c1ccc(C=O)cc1 | inactive | –
9 | O=C(c1ccccc1)c1ccc(O)cc1O | inactive | –
10 | OC(O)C(F)(F)C(F)(F)F | inactive | –
11 | Nc1cc([N+](=O)[O-])cc(Cl)c1O | inactive | –
12 | C=CC(=O)OCC(F)(F)C(F)(F)C(F)(F)C(F)(F)C(F)(F)C(F)(F)C(F)(F)C(F)F | inactive | –
13 | NC(=O)C(F)(F)C(F)(F)C(F)(F)F | inactive | –
14 | O=C=NCc1cccc(CN=C=O)c1 | inactive | –
15 | O=C(O)CCC(F)(F)C(F)(F)C(F)(F)F | inactive | –
16 | O=S(=O)(O)CCC(F)(F)C(F)(F)C(F)(F)C(F)(F)F | inactive | –
17 | OCC(F)(F)C(F)(F)C(F)(F)C(F)(F)C(F)(F)C(F)(F)CO | inactive | –
18 | O=S(=O)(OCC(F)(F)F)C(F)(F)C(F)(F)C(F)(F)C(F)(F)F | inactive | –
19 | CCN(CC)c1ccc(C=O)c(O)c1 | inactive | –
20 | NC(=O)C(F)(F)C(F)(F)C(F)(F)C(F)F | inactive | –

Row | SMILES | outcome | AC50
21 | OCC(O)CC(F)(F)C(F)(F)C(F)(F)C(F)(F)C(F)(F)C(F)(F)C(F)(F)C(F)(F)F (stereo not given) | inactive | –
22 | Brc1nc2ccccc2s1 | inactive | –
23 | O=C(Cl)C(F)(F)C(F)(F)C(F)(F)C(F)(F)C(F)(F)C(F)(F)C(F)(F)F | inactive | –
24 | O=C1c2c(O)ccc(Nc3ccc(CCO)cc3)c2C(=O)c2c([N+](=O)[O-])ccc(O)c21 | – | 34.8 µM (active)
25 | O=S(=O)(O)CCC(F)(F)C(F)(F)C(F)(F)C(F)(F)C(F)(F)C(F)(F)C(F)(F)C(F)(F)F | inactive | –
26 | NCC(F)(F)C(F)(F)C(F)(F)C(F)(F)C(F)(F)C(F)(F)F | inactive | –
27 | NC(O)(C(F)(F)F)C(F)(F)F | inactive | –
28 | NC(=O)C(F)(F)C(F)(F)C(F)(F)C(F)(F)C(N)=O | inactive | –
29 | O=C(Cl)C(F)(F)C(F)(F)C(F)(F)C(F)(F)C(F)(F)C(F)(F)F | inactive | –
30 | Cc1cnccn1 | inactive | –
31 | O=C(O)C(F)(F)C(F)(F)C(F)(F)OC(F)(C(F)(F)F)C(F)(F)F | inactive | –
32 | O=C(F)C1(F)C(F)(F)C(F)(F)C(F)(F)C(F)(F)C1(F)F | inactive | –
33 | CNS(=O)(=O)C(F)(F)C(F)(F)C(F)(F)C(F)(F)C(F)(F)C(F)(F)C(F)(F)C(F)(F)F | inactive | –
34 | FC(F)(F)C(F)(F)C(F)(F)CC1CO1 (stereo not given) | inactive | –
35 | OCC(F)(F)C(F)(F)C(F)(F)CO | inactive | –
36 | CO[Si](C)(CCC(F)(F)C(F)(F)C(F)(F)C(F)(F)C(F)(F)C(F)(F)F)OC | inactive | –
37 | OCC(F)(F)C(F)(F)C(F)(F)C(F)(F)C(F)(F)C(F)(F)C(F)(F)C(F)(F)CO | inactive | –
38 | O=C(O)CCC(F)(F)C(F)(F)C(F)(F)C(F)(F)C(F)(F)C(F)(F)C(F)(F)F | inactive | –
39 | COC(F)(C(F)F)C(F)(F)F (stereo not given) | inactive | –
